Experimental data taken from PubChem BioAssay (Tox21).
Activity calls are given as the source filed them. Calls follow the shape of the dose curve; as a rule, active = well fitted curve in the direction sought with a large enough effect in the repeat runs; inconclusive = weak or mixed curves; inactive = flat fitted curve, though single readings scatter.

Experiment: qHTS assay to test for compound auto fluorescence at 535 nm (green) in HepG2 cells (AID 720675)
Conditions: green autofluorescence 485/535 nm, 1 h; series mostly up to 91.3 µM
Source text: National Center for Advancing Translational Sciences [NCATS]
NIH Chemical Genomics Center [NCGC]
U.S. Environmental Protection Agency [EPA]
National Institutes of Environmental Health Sciences [NIEHS]
National Toxicology Program [NTP]
U.S. Food and Drug Administration [FDA]
Compound auto fluorescence often interferes with screening of the compound library against various biological targets and signaling pathways. Some of these compounds may have fluorophoric properties. Such properties may interfere with the assay outputs resulting in false positives and/or negatives. To decrease such complications and ensure the compound activities are relevant in terms of biological response, the Tox21 10K compound library was screened for auto fluorescence.
From the fluorophores used as reporter signals in our screening assays, the auto fluorescence equivalencies of compounds against three fluorophores have been evaluated: Triamterene, Fluorescein and Rose Bengal sodium for blue, green and red fluorescence, respectively. The fluorescence intensities were measured using Excitation/Emission wavelengths at 405/460nm, 485/535nm and 540/590nm for blue, green and red labels, respectively. This assay includes the green fluorescence data.
Tox21 Assay Protocol Summary:
2,000 HepG2 cells in 5 uL of culture medium (MEM containing 10% FBS) per well were dispensed into black wall/clear bottom 1536-well plates using a Multidrop Combi Dispenser (ThermoFisher Scientific, Waltham, MA). The assay plates were incubated overnight at 37 C to allow cell attachment to the well bottom, followed by the transfer of 23 nL compound or DMSO vehicle by a pintool work station (Kalypsys , San Diego, CA). After the assay plates were incubated for 1 hr at 37 C and 5% CO2, fluorescence intensities in the assay plates were measured by an Envision (PerkinElmer, Shelton, CT) plate reader using three labels for measuring blue, green and red fluorescence at […] 460, 535 and 590 nm respectively.
% is scaled to controls: 0 for no effect and ±100 for the full control effect.

Row | Compound | outcome | fluorescence, % of fluorescein control
1 | CC(=O)OCC(=O)[C@@]1(OC(C)=O)[C@@H](C)C[C@H]2[C@@H]3C[C@H](F)C4=CC(=O)C=C[C@]4(C)[C@@]3(F)[C@@H](O)C[C@@]21C | inactive | 
2 | O=NN(CCCl)C(=O)NCCCl | inactive | 
3 | COc1ccc(-c2cc(=S)ss2)cc1 | inactive | 
4 | CCN(CC)CCOc1ccccc1C(=O)CCc1ccccc1 | inactive | 
5 | O=C(O)CNC(=O)c1ccccc1I | inactive | 
6 | C1CCCCC1 | inactive | 
7 | CCO[Si](C)(CCCOCC1CO1)OCC (stereo not given) | inactive | 
8 | CC[C@H]1OC(=O)[C@H](C)[C@@H](O[C@H]2C[C@@](C)(OC)[C@@H](O)[C@H](C)O2)[C@H](C)[C@@H](O[C@@H]2O[C@H](C)C[C@H](N(C)C)[C@H]2O)[C@](C)(O)C[C@@H](C)C(=O)[C@H](C)[C@@H](O)[C@]1(C)O | inactive | 
9 | CC(C)CC(O)CC(C)C | inactive | 
10 | O=C(Nc1ccc(C(=O)O)c(O)c1)c1ccccc1 | inactive | 
11 | CC(=O)OCC(C)C | inactive | 
12 | CC(C)c1ccc(C#N)cc1 | inactive | 
13 | C=C(C)c1ccccc1 | inactive | 
14 | CC(CCc1ccc(O)cc1)NCCc1ccc(O)c(O)c1 (stereo not given) | inactive | 
15 | CC(C)COC(=O)c1ccc(O)cc1 | inactive | 
16 | CCOC(=O)c1c(N)sc2c1CCN(Cc1ccccc1)C2 | inactive | 
17 | Cc1ccc(S(=O)(=O)NC(=O)NC2CCCCC2)cc1 | inactive | 
18 | CCCCCCCCCCCCCCN(C)C |  | 0.0291% [at 18.6 µM] (inactive)
19 | CC(C)(O)CCc1ccccc1 | inactive | 
20 | CCCCCCCCCCCC(=O)OCC(O)CO (stereo not given) | inactive | 

Row | Compound | outcome | fluorescence, % of fluorescein control
21 | Cc1ccc(N(CCO)CCO)cc1 | inactive | 
22 | COc1ccc(C)cc1 | inactive | 
23 | CNC1CCCN(c2c(F)cc3c(=O)c(C(=O)O)cn(C4CC4)c3c2OC)C1 (stereo not given) | inactive | 
24 | CC1C(C)(C)C2=C(C(=O)CCC2)C1(C)C (stereo not given) | inactive | 
25 | COc1ccc(CCN(C)CCCN2CCc3cc(OC)c(OC)cc3CC2=O)cc1OC | inactive | 
26 | CNCc1ccc(NC(=O)c2c[nH]c3c2C(=O)CCC3)cc1 | inactive | 
27 | O=S(=O)(Cl)c1c(Cl)cccc1Cl | inactive | 
28 | O=C1[C@@H]2[C@H]3CC[C@H](C3)[C@@H]2C(=O)N1CCCCN1CCN(c2ncccn2)CC1 | inactive | 
29 | COc1cc(NS(=O)(=O)c2ccc(N)cc2)nc(C)n1 | inactive | 
30 | CCC(CO)(CO)CO | inactive | 
31 | O=C(NS(=O)(=O)/C=C/c1ccccc1)c1ccc(F)cc1Cl | inactive | 
32 | CCN(CC)C(=O)/C(C#N)=C/c1cc(O)c(O)c([N+](=O)[O-])c1 | inactive | 
33 | O=C1NC(=O)c2cccc3cccc1c23 | inactive | 
34 | CCN(CC)C(=O)N1CCN(C)CC1 |  | -0.0715% [at 18.6 µM] (inactive)
35 | O=CNNC=O | inactive | 
36 | CCN(CC)c1ccc(C(=C2C=CC(=[N+](CC)CC)C=C2)c2ccc(S(=O)(=O)O)cc2S(=O)(=O)[O-])cc1 | inactive | 
37 | C=Cc1ccc(OC(C)=O)cc1 | inactive | 
38 | CCCOC(=O)c1c(Cl)c(Cl)c(Cl)c(Cl)c1C(=O)OCCC | inactive | 
39 | CCCCC(CC)COS(=O)(=O)O (stereo not given) | inactive | 
40 | CC(C)(C)S | inactive | 
